This is an account of results in PubChem BioAssay (EPA / NIEHS).

Several values for one entry are separate records, joined by “and”; a condition that tells them apart may be missing. Equal values may be shown once. Activity calls are given as the source filed them. The calls were made as follows: active = hit-call score of the fitted dose curve at least 0.9, where 1 is the maximum; inactive = score below 0.9.

The term AC50 denotes the concentration giving half of the maximal activity seen.

The experiment can be described thus: BSK_MyoF_SRB: Viability Assessment in the BioMAP Diversity Plus: MyoF Assay (AID 2284267). The following applies: primary human lung fibroblasts. How it is done:
BSK_MyoF is a cell-based, multiplexed-readout assay that uses lung fibroblasts, […], with measurements taken at 24 hours after chemical dosing in a microplate: 96-well plate.BSK_MyoF_SRB is an assay component measured in the BSK_MyoF assay. It measures 0.1% sulforhodamine related to cell death using Sulforhodamine staining technology.Data from the assay component BSK_MyoF_SRB was analyzed at the endpoint, BSK_MyoF_SRB, in the positive analysis fitting direction relative to DMSO as the negative control and baseline of activity. Using a type of viability reporter, gain or loss-of-signal activity can be used to understand protein changes. To generalize the intended target to other relatable targets, this assay endpoint is annotated to the 'cell morphology' intended target family, where the subfamily is 'cell conformation'.
The levels of cell surface (or secreted, indicated by the prefix "s") biomarker endpoints were measured by ELISA. Overt cytotoxicity to cells in confluent adherent cultures (all systems other than the BT system) was assessed by measuring total protein levels using sulforhodamine B (SRB) staining in parallel cultures at the time of biomarker measurements, indicated as SRB endpoints. For proliferation assays for adherent cell types, individual cell types are cultured at sub-confluence and relative cell numbers quantified by SRB staining at time points optimized for each system (48 h: 3C and CASM3C systems; 72 h: BT and HDF3CGF systems; 96 h: SAg system). SRB was performed by staining cells with 0.1% SRB after fixation with 10% TCA and reading wells at 560 nm.Viability and proliferation of PBMC (T cells) was quantified by Alamar Blue reduction for the SAg and BT systems. For PBMC viability (referred to as PBMC Cytotoxicity within the assay endpoint names), cells were plated (75,000/well in a 96-well plate) and then chemical samples added for 1 h before addition of activators, SEB and TSST-1 (20 ng/mL final concentration each). Cells were incubated for 90 h. Then, Alamar Blue (20 uL/well) (Invitrogen, Cat DAL1100) was added for 6 h, and the plates were read with a fluorescence microplate reader at 546/580 nm (excitation/emission). For PBMC proliferation, cells were plated and activated as above but incubated for only 16 h prior to addition of Alamar Blue. Plates were read after 6 h.
Consider `COC(=O)/C=C\C(=O)OC`, for which the outcome was inactive.
Consider `OC(C(F)(F)F)(C(F)(F)F)C(O)(C(F)(F)F)C(F)(F)F`, for which the half-maximal activity concentration (AC50) was 36.7 µM (active) and 37.8 µM (active).
Consider `CN(C)c1ccc(C(c2ccccc2)c2ccc(N(C)C)cc2)cc1`, for which the result was inactive.
Still for that read-out and setting: as for `CCCCCCC(O)CCCCCCCCCCC(=O)OC` (stereo not given), the entry is “inactive”; as for `CCCCCCCCCC/C=C/C1CC(=O)OC1=O` (stereo not given), “inactive”.
In the case of `CCCCCCCCCCC1CO1` (stereo not given), the half-maximal activity concentration (AC50) was 35.2 µM (active).
On to `Cc1cc(-n2nc3ccc(Cl)cc3n2)c(O)c(C(C)(C)C)c1`, for which the result was inactive.
Regarding `Oc1cccc2ccccc12`, the outcome was inactive.
Regarding `O=C(C(=O)c1ccccc1)c1ccccc1`, the result was inactive.
As to `CCCCCCCCCCCCCCCCCC[N+](C)(C)C`, the AC50 is 3.6 µM (active).
As to `Cc1cccnc1`, the outcome was inactive.
Consider `CC[N+](CC)(CC(=O)Nc1c(C)cccc1C)Cc1ccccc1`, for which the result was inactive.
Turning to `Sc1nc2ccccc2s1`, the outcome was inactive.
As for `CC(C)CC(=O)CC(C)CC(C)C` (stereo not given), the outcome was inactive.
Same read-out and setting: as for `CN(C)CCC(c1ccc(Cl)cc1)c1ccccn1` (stereo not given), the entry is “inactive”.
